Enrichment ratio data for 155 variants are collected here from a collection of fitness landscapes (doi:10.1126/science.1257360).

B1: PhoQ; a variant is named by its letters at X, in order, P23837 (parent)
chain: MKKLLRLFFPLSLRVRFLLATAAVVLVLSLAYGMVALIGYSVSFDKTTFRLLRGESNLFYTLAKWENNKLHVELPENIDKQSPTMTLIYDENGQLLWAQRDVPWLMKMIQPDWLKSNGFHEIEADVNDTSLLLSGDHSIQQQLQEVREDDDDAEMTHSVAVNVYPATSRMPKLTIVVVDTIPVELKSSYMVWSWFIYVLSANLLLVIPLLWVAAWWSLRPIEALAKEVRELEEHNRELLNPATTRELTSLVRNLNRLLKSERERYDKYRTTLTDLTHSLKTPLXXLQXXLRSLRSEKMSVSDAEPVMLEQISRISQQIGYYLHRASMRGGTLLSRELHPVAPLLDNLTSALNKVYQRKGVNISLDISPEISFVGEQNDFVEVMGNVLDNACKYCLEFVEISARQTDEHLYIVVEDDGPGIPLSKREVIFDRGQRVDTLRPGQGVGLAVAREITEQYEGKIVAGESMLGGARMEVIFGRQHSAPKDE

In all, about 140,000 sequences were measured (“enrichment ratio after two sorts for PhoP signalling”: median about 0, highest 2% from about 11 on). Many of the other results were omitted from the sample, so the highest values are more common in it than they were.

In this test the parent is B1. In words: enrichment ratio after two sorts for PhoP signalling (ratio (wild type AVST 3.29)); higher = more functional. The conditions noted are these: with PhoP (E. coli).
On to GIMC, for which the enrichment ratio was 17.3.
GIAW: the enrichment ratio stood at 21.6.
In the case of GILR, the enrichment ratio came to 12.2.
Take GTMC: the enrichment ratio is ≤ 0.25.
As to GNAW, the enrichment ratio was ≤ 0.25.
For GITD, the enrichment ratio is ≤ 0.25.
GNMC: the enrichment ratio was ≤ 0.25.
As to GNVV, the enrichment ratio came to 5.22.
In the case of GNLR, the enrichment ratio is ≤ 0.25.
As for GYLR, the enrichment ratio was ≤ 0.25.
As for MDVY, the enrichment ratio is ≤ 0.25.
Turning to LSLS, the enrichment ratio was ≤ 0.25.
As to IAET, the enrichment ratio was ≤ 0.25.
Regarding ECYK, the enrichment ratio was ≤ 0.25.
The figure for KLTV is ≤ 0.25.
The figure for LQYA is ≤ 0.25; for LGNN it is ≤ 0.25.
QGIH: the enrichment ratio was ≤ 0.25.
Turning to EKVT, the enrichment ratio was ≤ 0.25.
Regarding YIEP, the enrichment ratio was ≤ 0.25.
For the variant HLIK, the enrichment ratio was ≤ 0.25.
Regarding GITI, the enrichment ratio is 5.68.
The figure for GNLG is 5.07.
Regarding GIAG, the enrichment ratio was determined as 15.6.
Take GISK: the enrichment ratio worked out at 4.87.
For GISS, the enrichment ratio was determined as 13.5.
As to GIMG, the enrichment ratio was found to be 8.1.
The figure for GNTK is ≤ 0.25; for GITG it is 2.48.
On to GILG, for which the enrichment ratio stood at 12.3.
The figure for GNAG is 0.269; for GNSS it is 5.64; for GITK it is 16.
For RNAN, the enrichment ratio was ≤ 0.25.
For KNTS, the enrichment ratio is ≤ 0.25.
The figure for TMDQ is ≤ 0.25; for AWAD it is ≤ 0.25; for RVNY it is ≤ 0.25.
Under YHMP stands ≤ 0.25.
With AFVI, the enrichment ratio is ≤ 0.25.
SYPA: the enrichment ratio is ≤ 0.25.
With GITA, the enrichment ratio is 7.39.
As to GNAS, the enrichment ratio is 4.84.
In the case of GIAT, the enrichment ratio was ≤ 0.25.
With GISM, the enrichment ratio worked out at 18.4.
GIWI: the enrichment ratio was ≤ 0.25.
In the case of GNLQ, the enrichment ratio was 5.83.
Under GIYI stands 0.548; under GILA, 11.3; under GIAS, 14.2.
Consider GISF, for which the enrichment ratio worked out at 8.06.
In the case of GILQ, the enrichment ratio amounted to 17.5.
With GNSM, the enrichment ratio was 10.6.
Consider EYAS, for which the enrichment ratio was ≤ 0.25.
Turning to LGCH, the enrichment ratio is ≤ 0.25.
Consider TLYV, for which the enrichment ratio was determined as 0.293.
In the case of LEIN, the enrichment ratio is ≤ 0.25.
The figure for EYMV is ≤ 0.25; for RHQP it is ≤ 0.25; for GIME it is 13.3.
Take GICE: the enrichment ratio turned out to be 6.08.
In the case of GNME, the enrichment ratio is ≤ 0.25.
On to DICD, for which the enrichment ratio was ≤ 0.25.
As for EHLY, the enrichment ratio was ≤ 0.25.
Consider FVVK, for which the enrichment ratio was ≤ 0.25.
For ASSM, the enrichment ratio came to 19.3.
For the variant ASGR, the enrichment ratio is ≤ 0.25.
In the case of ASSF, the enrichment ratio turned out to be 11.3.
On to VRSM, for which the enrichment ratio is ≤ 0.25.
Under ASQM stands 2.47; under KSSF, ≤ 0.25; under VGAL, 0.829.
Under GWCN stands ≤ 0.25; under NMML, ≤ 0.25; under SGEL, ≤ 0.25.
Under SYML stands 0.252; under SWML, ≤ 0.25.
As for HEML, the enrichment ratio was ≤ 0.25.
As for SGML, the enrichment ratio turned out to be 17.4.
The figure for SNML is 15.9.
As to STML, the enrichment ratio is 13.4.
As for TIML, the enrichment ratio was 2.74.
For the variant SMML, the enrichment ratio was 14.5.
The figure for KYML is ≤ 0.25; for AVQL it is ≤ 0.25.
The figure for YNMI is 0.268; for IVRK it is ≤ 0.25.
As to TQMH, the enrichment ratio was 9.69.
As to IKMM, the enrichment ratio is ≤ 0.25.
The figure for WGHD is ≤ 0.25; for SQFI it is ≤ 0.25; for RPFT it is ≤ 0.25.
Under SSML stands 23.6; under SLML, 7.15; under SAKL, ≤ 0.25.
Take SIML: the enrichment ratio turned out to be 6.65.
Consider IIML, for which the enrichment ratio was ≤ 0.25.
On to SPML, for which the enrichment ratio is ≤ 0.25.
For the variant SAML, the enrichment ratio was determined as 16.5.
For the variant SRML, the enrichment ratio came to 4.3.
In the case of SCML, the enrichment ratio stood at 11.2.
As to HYKH, the enrichment ratio is ≤ 0.25.
On to GCEP, for which the enrichment ratio was ≤ 0.25.
As to RQGY, the enrichment ratio was ≤ 0.25.
Take IQNM: the enrichment ratio is ≤ 0.25.
The figure for FFWN is ≤ 0.25.
Turning to QLWN, the enrichment ratio is ≤ 0.25.
On to FVWN, for which the enrichment ratio was ≤ 0.25.
As for FTWN, the enrichment ratio was ≤ 0.25.
Turning to QTWN, the enrichment ratio is 16.8.
Consider QQRM, for which the enrichment ratio was ≤ 0.25.
Under QSQN stands ≤ 0.25; under QTWI, 3.53; under QGWN, 16.6.
As for QQNM, the enrichment ratio was 16.3.
For QSWN, the enrichment ratio was determined as 21.4.
Regarding QVFE, the enrichment ratio is ≤ 0.25.
As to EYFQ, the enrichment ratio was ≤ 0.25.
As for FTGV, the enrichment ratio is ≤ 0.25.
With FFRA, the enrichment ratio was ≤ 0.25.
Turning to LYHH, the enrichment ratio is ≤ 0.25.
As for EIFG, the enrichment ratio is ≤ 0.25.
On to NAWN, for which the enrichment ratio is ≤ 0.25.
In the case of FCWL, the enrichment ratio is ≤ 0.25.
As to KAWN, the enrichment ratio is ≤ 0.25.
Under QQWN stands 13.8.
Take MAWI: the enrichment ratio stood at 8.24.
Turning to QSWL, the enrichment ratio amounted to 11.6.
Consider MAWN, for which the enrichment ratio was 23.5.
Take MAWL: the enrichment ratio turned out to be 12.
On to TPWN, for which the enrichment ratio is ≤ 0.25.
Turning to QRWL, the enrichment ratio is ≤ 0.25.
The figure for FPWN is ≤ 0.25.
The figure for QPWL is ≤ 0.25.
Turning to YELN, the enrichment ratio amounted to 2.61.
The figure for KINA is ≤ 0.25; for IDLY it is ≤ 0.25.
In the case of SGPA, the enrichment ratio was ≤ 0.25.
Regarding TVIM, the enrichment ratio was ≤ 0.25.
Take ALLC: the enrichment ratio amounted to 1.19.
The figure for SWSV is ≤ 0.25.
Take LKFM: the enrichment ratio is ≤ 0.25.
FEFH: the enrichment ratio is ≤ 0.25.
With QQWL, the enrichment ratio is 11.7.
The figure for QIWN is 27.2; for QRYN it is ≤ 0.25.
As for QQNL, the enrichment ratio worked out at 14.9.
For the variant QEYN, the enrichment ratio was ≤ 0.25.
As to QPWN, the enrichment ratio is ≤ 0.25.
Turning to QQQL, the enrichment ratio was ≤ 0.25.
Take QVWL: the enrichment ratio worked out at 1.05.
QRWN: the enrichment ratio was ≤ 0.25.
For the variant QIYN, the enrichment ratio was found to be 20.5.
For the variant QQEL, the enrichment ratio is ≤ 0.25.
On to QQRL, for which the enrichment ratio was ≤ 0.25.
